Screens from PubChem BioAssay.
Most compounds without a hit are left out; they make up all but 7.5% or so of the library.
FLuc modulator: firefly luciferase modulation, counter-screen for miR-21 project. purified FLuc, Km substrates, luminescence inhibition. Potency, µM (titrated, usually from 57.5 µM), hits mostly inhibitors. actives 6.9% (n = 360,000). AID 588342; further: nearly all actives have a fitted effect of over 55% in size
Target sequence (P08659 whole entry, looked up): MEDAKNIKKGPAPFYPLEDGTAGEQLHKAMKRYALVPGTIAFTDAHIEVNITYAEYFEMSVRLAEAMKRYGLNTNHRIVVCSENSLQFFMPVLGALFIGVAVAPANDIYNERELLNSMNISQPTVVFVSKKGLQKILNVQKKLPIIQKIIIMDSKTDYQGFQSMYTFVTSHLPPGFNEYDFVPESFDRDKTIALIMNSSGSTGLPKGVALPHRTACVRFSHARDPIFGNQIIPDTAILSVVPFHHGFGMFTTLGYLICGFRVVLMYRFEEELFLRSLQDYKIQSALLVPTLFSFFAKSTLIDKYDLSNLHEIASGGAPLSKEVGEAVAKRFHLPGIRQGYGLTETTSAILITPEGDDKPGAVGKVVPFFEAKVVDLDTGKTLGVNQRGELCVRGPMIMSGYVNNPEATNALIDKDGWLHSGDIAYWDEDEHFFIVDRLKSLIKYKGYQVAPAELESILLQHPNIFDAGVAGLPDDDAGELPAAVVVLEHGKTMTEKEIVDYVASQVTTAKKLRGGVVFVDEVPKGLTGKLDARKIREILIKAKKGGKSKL
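Purified P. pyralis luciferase, 10 nM final, with Km-level 10 uM D-luciferin and 10 uM ATP in 50 mM Tris acetate pH 7.5, 10 mM Mg acetate, 0.01% Tween-20, 0.05% BSA; 6-point qHTS titration about 60 µM downward; luminescence read.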
SMN2 splice up: SMN2 splice variant enhancement; HEK293 SMN2-luciferase splicing reporter, luminescence, 30-36 h; Potency, µM (doses to about 46.1 µM), hits mostly activators; actives 2.8% (n = 210,000); AID 1458; further: nearly all actives have a fitted effect of over 55% in size
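qHTS luciferase splicing reporter: luminescence rises when SMN2 exon 7 is included in transfected HEK293 cells. Compound exposure lasted 30-36 h at 37C, with 4.5 mM final sodium butyrate as control, followed by a ONE-Glo read.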
ELG1 genotox: induces genotoxicity in HEK293T cells with luciferase-tagged ELG1; AID 504466; actives 1.3% (n = 330,000); Potency, µM (titrated, usually from 46 µM), usual class: activators; HEK293T ELG1-luciferase reporter, luminescence, 16 h; further: nearly all actives have a fitted effect of over 60% in size
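Step 1: seed 2,000 HEK293T ELG1-luciferase cells per well. Step 2: add compound or DMSO, incubate 16 hr at 37 °C. Step 3: ONE-Glo, 30 min at room temperature, read luminescence.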
NPC1 prom act: NPC1 promoter activation. actives 2.4% (n = 320,000). AID 485313. Huh7 NPC1 promoter luciferase reporter, 24 h. Potency, µM (top dose mostly 9.22 µM), hits mostly activators; further: nearly all actives have a fitted effect of over 60% in size
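Readout is luciferase luminescence, reflecting NPC1 promoter activation in stably transfected Huh7 cells after 24 h compound exposure at 37 °C in reduced-serum medium with 10% FBS.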
Rab9 prom act: Rab9 promoter activation; AID 485297; actives 2.8% (n = 320,000); Huh7 Rab9 promoter-luciferase reporter, luminescence, 24 h; Potency, µM (top dose mostly 9.22 µM), hits mostly activators; further: nearly all actives have a fitted effect of over 60% in size
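Luciferase signal after 10 min detection reagent at ambient indicates Rab9 promoter upregulation; stably transfected Huh7 cells were treated 24 h with compound in DMSO at 37 °C, 5% CO2.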
Luc counter: blocks Kinase-Glo luciferase, a counter-screen artifact | Kinase-Glo luciferase, ATP luminescence, 8 min | Potency, µM (highest dose often 38.3 µM), usual class: inhibitors | actives 0.28% (n = 200,000) | Q27757; further: nearly all actives have a fitted effect of over 60% in size
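Compounds were added to a substrate mix at pH 7.2 (50 mM imidazole, 10 uM ATP, within the enzyme's linear range), followed by Kinase-Glo detection reagent; luminescence was measured after 8 minutes at ambient temperature.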
Hits are given with their value; - = inactive; ? = inconclusive; . = no result shown; [ ] = dose if it differs, or a comment. The call rests on the fitted dose curve; in most records, active means well fitted curve in the direction sought with a large enough effect; inconclusive means small, poorly fitted or top-dose-only effect, or another doubt; inactive means no such curve, though single readings can be large; an effect the other way counts as inactive or inconclusive.

SMILES	FLuc modulator	SMN2 splice up	ELG1 genotox	NPC1 prom act	Rab9 prom act	Luc counter
Cc1ccc(C(=O)N/N=C\c2ccccn2)cn1	19µM	.	-	-	-	.
Cc1ccc(-c2c3c(nc4sc(C(N)=O)c(N)c24)CCC3)cc1	16.9µM	-	-	-	?	-
Fc1ccc2nc(Nc3nc4c(F)cccc4s3)sc2c1	9.5µM	?	-	?	?	-
COc1cccc(NC(=O)c2ccc3c(c2)CCN3S(C)(=O)=O)c1	17µM	-	-	-	?	.
Cc1ccc2nc(SCC(=O)c3ccc4c(c3)OCO4)[nH]c2c1	?	-	-	-	-	-
O=C(c1cc(-c2ccc(Br)cc2)on1)N1CCCC1	1.5µM	.	2.1µM	0.63µM	0.5µM	.
COc1cccc(-c2ccc3c(N)c(C(=O)c4ccc(F)cc4)sc3n2)c1	-	-	.	.	.	.
O=C(N/C=C/c1ccco1)Nc1cccc(Cl)c1	27µM	.	-	-	-	.
O=C(CSc1nnc(Nc2ccccc2)s1)NN1C(=O)NC2(CCCCC2)C1=O	19µM	-	-	-	-	-
Cc1ccc(-c2csc(N)n2)s1	15.1µM	-	?	?	-	-
Nc1nnc(/C=C/c2ccccc2)s1	23.9µM	.	?	?	?	-
COc1ccc(-c2cc(C(=O)Nc3ccc(S(=O)(=O)Nc4onc(C)c4C)cc3)c3ccccc3n2)cc1	9.5µM	.	-	-	-	.
CC(C)(C)n1ncc2c(=O)n(Cc3cccc(Cl)c3)cnc21	-	.	-	-	-	.
CCOc1ccc(NC(=O)Nc2cc(-c3ccccc3)sc2C(=O)OC)cc1	?	-	-	-	-	-
O=C(Nc1ncc2c(n1)-c1ccccc1CC2)c1ccc(F)cc1	?	-	-	-	-	-
CCOc1ccc(NC(=O)CSc2ccc(-c3ccccn3)nn2)cc1	-	.	-	-	-	.
CN(C(=O)Nc1cnc2ccccc2c1)c1ccccc1	?	?	?	?	2.82µM	-
COc1cc(C(=O)Nc2ccc(OCC(=O)N3CCOCC3)cc2C)cc(OC)c1OC	-	.	-	-	-	.
Cc1cccc(C)c1Nc1nc2ccccc2o1	-	-	-	-	-	-
CC(=O)c1ccc(OCc2cc(C(=O)N3CC4C[C@@H]5CC3C[C@H](C4)C5)no2)cc1	9.5µM	.	?	2.5µM	3.2µM	.
COC(=O)C1=C(C)NC(=O)/C1=C\c1cc(C)n(-c2ccc(F)cc2)c1C	19µM	-	-	-	-	-
COCCN1Cc2cccc(C(=O)Nc3ccc(C)c(C)c3)c2C1=O	7.6µM	-	-	-	-	-
CN(C)S(=O)(=O)c1cccc(C(=O)OCC(=O)Nc2ccc3c(c2)OCCO3)c1	?	.	-	-	-	.
Cc1ccc2c(c1)N(CCCC(=O)NCc1cccc(F)c1)C(=O)CO2	-	-	.	.	.	.
CCCOc1ccc(C(=O)Nc2ccc3c(c2)OCCO3)cc1	1.2µM	.	2.9µM	0.35µM	0.56µM	.
SMILES	FLuc modulator	SMN2 splice up	ELG1 genotox	NPC1 prom act	Rab9 prom act	Luc counter
COc1ccc(C(=O)CC(CC(=O)c2ccc(OC)cc2)C(=O)O)cc1	-	.	-	-	-	.
COCc1cc(C)nc2oc(C(=O)c3ccccc3)c(N)c12	17µM	-	-	-	-	-
COc1cccc(CCNC(=O)CC2C(=O)NCCN2Cc2ccc(C)o2)c1 (stereo not given)	-	.	-	-	-	.
Cc1ccc(SCC(=O)N2CCc3ccccc32)cc1	9.5µM	?	?	-	?	-
CCN(CC)c1ccc(NC(=O)c2cccc(C)c2OC)c(C)c1	11µM	?	?	1.1µM	?	-
O=C(NCC1CCCN(C(=O)c2cscn2)C1)c1ccc(-c2ccccc2)cc1 (stereo not given)	17µM	.	-	-	-	-
CCN1CCN(Cc2ccc(NC(=O)c3cc(NC(=O)c4cnn(-c5ccccc5)c4N)cc(OC)c3)cc2C(F)(F)F)CC1	16.9µM	.	-	-	-	.
O=C(NC1CCC(O)CC1)c1ccc(-c2ccc(Cl)cc2)o1 (stereo not given)	11µM	.	-	?	?	.
O=C(O)c1ccc(/C=N/NC(=O)c2ccc(F)cc2)cc1	19µM	.	-	-	-	.
CN(CC(=O)Nc1ccc(F)cc1)C(=O)c1cc(-c2cccs2)nn1-c1ccccc1	-	.	-	-	-	.
COc1ccc(-c2nc(C#N)c(N3CCC(C)CC3)o2)cc1	?	.	-	-	-	.
CC(C)(C)OC=O	.	-	.	.	.	.
COc1cccc(NC(=O)Cn2c(=O)n(-c3cccc(OC)c3)c(=O)c3sc4ccccc4c32)c1	-	-	.	.	.	.
COc1ccc(C(CNC(=O)c2cncc(Br)c2)N(C)C)cc1 (stereo not given)	-	-	-	-	-	-
O=C(CN1CCN(c2ccc(F)cc2)CC1)Nc1nccs1	-	.	-	-	-	.
O=C(N/N=C/c1ccncc1)c1cc([N+](=O)[O-])cc([N+](=O)[O-])c1O	26.9µM	-	-	-	-	-
COc1ccc(S(=O)(=O)Nc2ccc(-c3ccc(N4CCCC4)nn3)cc2)cc1C	-	.	-	-	-	.
Cc1ccoc1C(=O)Nc1ccc2ccccc2c1	0.38µM	.	?	1µM	0.45µM	.
OCC(O)CNC(=S)NC1CCCCC1 (stereo not given)	-	.	-	-	-	-
ClCC1NCC(c2ccccc2Cl)c2c1[nH]c1ccccc21 (stereo not given)	-	-	-	-	-	-
CN(C)/C=N/c1nc2ccc3c(c2s1)CCCC3	6µM	14µM	?	2.5µM	3.5µM	-
O=C1CC(N2CCN(c3nc4ccccc4s3)CC2)C(=O)N1c1ccc(F)cc1 (stereo not given)	-	-	-	-	-	-
COc1ccc(N=c2ssnc2Cl)cc1	?	-	-	-	-	-
NNc1nc(-c2ccccc2)cc(-c2ccc(Br)cc2)n1	?	.	-	-	-	.
CC(C)(C)c1ccc(/C=C/C(=O)Nc2cccnc2)cc1	2.7µM	.	2.3µM	2µM	1.1µM	.
SMILES	FLuc modulator	SMN2 splice up	ELG1 genotox	NPC1 prom act	Rab9 prom act	Luc counter
C=CCN(CC=C)S(=O)(=O)c1ccc(NC(=S)NC(=O)C2CC2)cc1	-	.	-	-	-	.
CCC(C)NC(=O)Cn1ccc2cc(S(=O)(=O)N3CCCCC3)ccc21 (stereo not given)	-	.	.	.	.	.
O=C(Nc1cccc(NC(=O)c2ccco2)c1)c1cccc(Br)c1	?	.	-	-	-	.
COc1ccccc1-c1cc(C(=O)NC2CCCC2)no1	19µM	.	?	?	?	.
CC(=O)c1sc(Nc2nc3cc4c(cc3s2)OCO4)nc1C	3.8µM	11µM	?	3.5µM	2µM	-
O=S(=O)(Nc1nc2cc3c(cc2nc1Cl)OCCO3)c1ccccc1	?	-	-	-	-	-
C(=N\n1cnnc1)/c1cccc(OCCOc2ccccc2)c1	?	11µM	-	2.8µM	1.4µM	-
Cc1cccc(-n2c(=S)[nH]c3sc4c(c3c2=O)CCc2ccccc2-4)c1	7.6µM	-	-	-	-	-
Cn1c(O)c(C2=c3ccccc3=NC2=O)[nH]c1=S	-	-	-	-	-	-
Nc1nc(CSc2ccccc2)nc(N2CCCCC2)n1	?	20µM	?	?	?	-
C[C@H]1CS(=O)(=O)CCN1/N=C\c1ccc([N+](=O)[O-])o1	.	-	.	.	.	-
O=C(Nc1ccc(Br)cc1)c1cnn2c1NC(=C1CC1)C=C2C(F)F	-	.	.	.	.	.
